Experimental data: the supplement of paper PMC11732987, “Enantioselective OTUD7B fragment discovery through chemoproteomics screening and high-throughput optimisation” (Communications Chemistry, 2025)

Experiments:
Test in all cases: log2 ratio of Biotin-Ahx-Ub-VS probe labelling (fragment/DMSO); higher = less target engagement (more negative = stronger competition), active = hit call of the paper (q ≤ 0.05, log2 ratio ≤ -1)
Conditions in all cases: compound concentration: 200 uM; treatment time: 3 h
[1] = target: T1, USP42 (UniProt Q9H9J4)
T1 sequence (whole entry): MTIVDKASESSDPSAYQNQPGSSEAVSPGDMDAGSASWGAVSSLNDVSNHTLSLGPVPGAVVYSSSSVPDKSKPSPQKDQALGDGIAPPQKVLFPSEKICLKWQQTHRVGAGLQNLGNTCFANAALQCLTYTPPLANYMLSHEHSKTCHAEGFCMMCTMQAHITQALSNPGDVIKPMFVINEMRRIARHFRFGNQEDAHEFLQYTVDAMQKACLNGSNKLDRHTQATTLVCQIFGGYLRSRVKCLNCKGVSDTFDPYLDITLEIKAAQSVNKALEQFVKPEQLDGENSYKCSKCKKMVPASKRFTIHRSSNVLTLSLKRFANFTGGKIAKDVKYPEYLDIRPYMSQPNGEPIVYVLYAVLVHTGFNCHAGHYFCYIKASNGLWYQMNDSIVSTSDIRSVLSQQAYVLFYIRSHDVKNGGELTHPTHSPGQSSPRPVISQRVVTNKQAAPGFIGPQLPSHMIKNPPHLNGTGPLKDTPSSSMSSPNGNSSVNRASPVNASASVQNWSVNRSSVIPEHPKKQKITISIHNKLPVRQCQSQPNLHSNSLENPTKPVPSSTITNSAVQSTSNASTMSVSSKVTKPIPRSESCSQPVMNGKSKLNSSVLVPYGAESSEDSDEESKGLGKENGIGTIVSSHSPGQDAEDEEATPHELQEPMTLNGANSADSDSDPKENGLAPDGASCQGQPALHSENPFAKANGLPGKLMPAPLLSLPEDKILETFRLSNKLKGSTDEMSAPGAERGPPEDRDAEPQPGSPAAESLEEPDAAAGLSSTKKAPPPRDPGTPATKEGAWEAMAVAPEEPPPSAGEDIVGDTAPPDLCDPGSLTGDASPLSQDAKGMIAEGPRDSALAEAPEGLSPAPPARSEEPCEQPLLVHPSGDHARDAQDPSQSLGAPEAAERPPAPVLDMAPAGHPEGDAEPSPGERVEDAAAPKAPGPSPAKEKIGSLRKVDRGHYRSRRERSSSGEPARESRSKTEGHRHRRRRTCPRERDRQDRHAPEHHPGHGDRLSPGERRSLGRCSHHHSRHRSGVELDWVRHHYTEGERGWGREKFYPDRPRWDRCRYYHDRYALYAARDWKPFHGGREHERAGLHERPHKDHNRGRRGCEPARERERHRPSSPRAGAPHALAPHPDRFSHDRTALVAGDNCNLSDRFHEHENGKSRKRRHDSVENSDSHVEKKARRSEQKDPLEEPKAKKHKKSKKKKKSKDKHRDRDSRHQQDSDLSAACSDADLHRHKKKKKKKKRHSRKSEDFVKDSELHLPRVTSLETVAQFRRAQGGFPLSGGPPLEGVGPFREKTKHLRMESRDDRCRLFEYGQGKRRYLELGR
How it was run: (§1)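 Using Biotin-Ahx-Ub-VS at 0.5 µM final for 1 h, DUBs were labelled in HEK293T lysate (495 µg per sample) that had first been treated in triplicate with fragment at 200 µM or vehicle for 3 h. NeutrAvidin enrichment, LysC and trypsin digestion and diaPASEF LC-MS/MS followed. Spectronaut label-free quantities were global-median-normalised. Values are average log2 fragment/vehicle ratios by unpaired t-test, using proteins with ≥2 unique peptides.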

[2] = target: USP46 (UniProt P62068)
Sequence of USP46 (P62068 whole entry): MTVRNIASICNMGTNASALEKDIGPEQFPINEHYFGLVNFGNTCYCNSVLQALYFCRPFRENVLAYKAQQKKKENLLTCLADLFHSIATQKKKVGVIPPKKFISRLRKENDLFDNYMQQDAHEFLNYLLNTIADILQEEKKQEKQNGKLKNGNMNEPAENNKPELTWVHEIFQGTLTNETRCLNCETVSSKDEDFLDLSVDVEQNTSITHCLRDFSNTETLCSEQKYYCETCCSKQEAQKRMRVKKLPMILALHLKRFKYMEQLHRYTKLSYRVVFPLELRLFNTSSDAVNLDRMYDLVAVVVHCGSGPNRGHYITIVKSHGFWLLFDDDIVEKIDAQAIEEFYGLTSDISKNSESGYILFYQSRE
How it was run: as §1

[3] = target: T2, USP47 (UniProt Q96K76)
T2 sequence (whole entry): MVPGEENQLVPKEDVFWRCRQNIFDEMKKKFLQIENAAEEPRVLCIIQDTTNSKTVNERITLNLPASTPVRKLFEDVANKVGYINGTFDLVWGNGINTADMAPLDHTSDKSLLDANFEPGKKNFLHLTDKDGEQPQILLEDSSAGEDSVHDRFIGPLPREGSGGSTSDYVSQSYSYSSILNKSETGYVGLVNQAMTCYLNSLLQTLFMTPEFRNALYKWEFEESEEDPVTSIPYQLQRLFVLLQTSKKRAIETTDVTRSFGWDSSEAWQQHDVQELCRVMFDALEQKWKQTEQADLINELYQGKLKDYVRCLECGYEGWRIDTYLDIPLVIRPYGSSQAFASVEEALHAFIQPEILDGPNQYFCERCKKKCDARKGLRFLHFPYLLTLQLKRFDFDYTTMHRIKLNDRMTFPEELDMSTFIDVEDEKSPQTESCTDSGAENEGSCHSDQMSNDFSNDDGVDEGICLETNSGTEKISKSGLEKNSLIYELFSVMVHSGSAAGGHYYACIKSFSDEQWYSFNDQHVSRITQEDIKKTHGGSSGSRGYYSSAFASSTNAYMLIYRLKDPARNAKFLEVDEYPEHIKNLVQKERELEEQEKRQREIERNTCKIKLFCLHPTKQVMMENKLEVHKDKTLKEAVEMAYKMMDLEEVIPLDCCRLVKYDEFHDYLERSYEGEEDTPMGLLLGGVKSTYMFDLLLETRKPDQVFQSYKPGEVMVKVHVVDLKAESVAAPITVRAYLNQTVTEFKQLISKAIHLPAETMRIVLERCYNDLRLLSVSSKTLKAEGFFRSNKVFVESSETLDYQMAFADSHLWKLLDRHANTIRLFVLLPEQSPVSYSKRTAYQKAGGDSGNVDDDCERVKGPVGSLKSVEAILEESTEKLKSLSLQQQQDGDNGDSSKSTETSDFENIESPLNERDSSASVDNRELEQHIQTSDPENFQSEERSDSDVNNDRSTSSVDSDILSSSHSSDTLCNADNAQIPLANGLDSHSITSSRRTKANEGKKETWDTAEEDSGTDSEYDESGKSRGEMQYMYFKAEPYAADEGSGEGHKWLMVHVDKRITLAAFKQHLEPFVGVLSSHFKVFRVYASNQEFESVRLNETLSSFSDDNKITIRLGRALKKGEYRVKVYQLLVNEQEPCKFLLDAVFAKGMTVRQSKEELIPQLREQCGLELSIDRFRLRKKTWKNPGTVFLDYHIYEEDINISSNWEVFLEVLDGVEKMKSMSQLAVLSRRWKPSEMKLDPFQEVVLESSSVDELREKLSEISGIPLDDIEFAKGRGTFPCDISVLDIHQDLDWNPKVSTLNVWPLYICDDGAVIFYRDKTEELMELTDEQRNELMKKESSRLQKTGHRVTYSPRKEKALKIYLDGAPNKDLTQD
How it was run: as §1

[4] = target: T3, USP48 (UniProt Q86UV5)
T3 sequence (whole entry): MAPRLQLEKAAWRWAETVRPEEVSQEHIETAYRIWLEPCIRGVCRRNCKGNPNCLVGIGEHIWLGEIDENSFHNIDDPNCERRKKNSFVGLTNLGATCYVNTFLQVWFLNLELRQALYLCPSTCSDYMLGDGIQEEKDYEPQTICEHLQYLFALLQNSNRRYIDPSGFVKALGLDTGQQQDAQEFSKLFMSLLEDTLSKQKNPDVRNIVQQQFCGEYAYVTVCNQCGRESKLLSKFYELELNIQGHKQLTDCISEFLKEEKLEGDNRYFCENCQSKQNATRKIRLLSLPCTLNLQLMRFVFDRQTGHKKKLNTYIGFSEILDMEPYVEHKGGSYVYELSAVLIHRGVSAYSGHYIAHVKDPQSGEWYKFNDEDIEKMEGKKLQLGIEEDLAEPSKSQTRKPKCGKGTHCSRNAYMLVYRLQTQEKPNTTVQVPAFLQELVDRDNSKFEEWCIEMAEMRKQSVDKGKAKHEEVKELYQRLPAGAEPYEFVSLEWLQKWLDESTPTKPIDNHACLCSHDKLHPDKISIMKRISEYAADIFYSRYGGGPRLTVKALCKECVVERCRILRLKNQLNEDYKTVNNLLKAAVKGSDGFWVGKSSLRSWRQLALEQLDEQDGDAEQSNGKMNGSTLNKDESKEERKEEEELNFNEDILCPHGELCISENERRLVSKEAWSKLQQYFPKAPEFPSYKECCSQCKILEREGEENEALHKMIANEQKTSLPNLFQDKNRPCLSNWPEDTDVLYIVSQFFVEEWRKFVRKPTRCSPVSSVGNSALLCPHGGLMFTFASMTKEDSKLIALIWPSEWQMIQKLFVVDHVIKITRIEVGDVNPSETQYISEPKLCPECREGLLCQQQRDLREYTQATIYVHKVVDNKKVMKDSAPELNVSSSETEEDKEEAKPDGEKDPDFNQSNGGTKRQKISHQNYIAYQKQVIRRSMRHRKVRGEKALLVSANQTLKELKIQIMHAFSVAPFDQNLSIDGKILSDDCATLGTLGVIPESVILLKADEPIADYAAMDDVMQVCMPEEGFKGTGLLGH
How it was run: as §1

[5] = target: T4, USP5 (UniProt P45974)
T4 sequence (whole entry): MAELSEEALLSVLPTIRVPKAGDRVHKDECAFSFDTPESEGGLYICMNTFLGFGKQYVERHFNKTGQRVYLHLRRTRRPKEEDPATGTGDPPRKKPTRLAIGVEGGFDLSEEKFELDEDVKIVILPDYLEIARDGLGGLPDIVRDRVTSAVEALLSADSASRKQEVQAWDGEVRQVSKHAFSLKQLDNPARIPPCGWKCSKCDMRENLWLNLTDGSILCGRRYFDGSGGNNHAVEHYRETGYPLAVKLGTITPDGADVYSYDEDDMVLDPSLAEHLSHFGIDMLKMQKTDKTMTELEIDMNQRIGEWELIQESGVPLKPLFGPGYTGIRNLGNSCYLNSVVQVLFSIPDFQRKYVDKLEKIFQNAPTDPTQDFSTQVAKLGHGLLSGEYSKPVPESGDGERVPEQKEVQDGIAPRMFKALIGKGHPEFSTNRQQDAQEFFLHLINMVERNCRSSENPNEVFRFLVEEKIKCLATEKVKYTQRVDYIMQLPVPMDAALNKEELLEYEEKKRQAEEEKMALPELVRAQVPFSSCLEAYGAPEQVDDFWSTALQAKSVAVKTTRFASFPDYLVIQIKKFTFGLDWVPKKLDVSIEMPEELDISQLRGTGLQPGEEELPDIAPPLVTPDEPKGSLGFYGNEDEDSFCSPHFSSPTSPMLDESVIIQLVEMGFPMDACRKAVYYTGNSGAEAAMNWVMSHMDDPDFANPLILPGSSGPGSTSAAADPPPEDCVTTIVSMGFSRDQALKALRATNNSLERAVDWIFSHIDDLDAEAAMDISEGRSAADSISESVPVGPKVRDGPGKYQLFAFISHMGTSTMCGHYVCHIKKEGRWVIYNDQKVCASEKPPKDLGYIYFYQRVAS
How it was run: as §1

[6] = target: USP54 (UniProt Q70EL1)
Sequence of USP54 (Q70EL1 whole entry): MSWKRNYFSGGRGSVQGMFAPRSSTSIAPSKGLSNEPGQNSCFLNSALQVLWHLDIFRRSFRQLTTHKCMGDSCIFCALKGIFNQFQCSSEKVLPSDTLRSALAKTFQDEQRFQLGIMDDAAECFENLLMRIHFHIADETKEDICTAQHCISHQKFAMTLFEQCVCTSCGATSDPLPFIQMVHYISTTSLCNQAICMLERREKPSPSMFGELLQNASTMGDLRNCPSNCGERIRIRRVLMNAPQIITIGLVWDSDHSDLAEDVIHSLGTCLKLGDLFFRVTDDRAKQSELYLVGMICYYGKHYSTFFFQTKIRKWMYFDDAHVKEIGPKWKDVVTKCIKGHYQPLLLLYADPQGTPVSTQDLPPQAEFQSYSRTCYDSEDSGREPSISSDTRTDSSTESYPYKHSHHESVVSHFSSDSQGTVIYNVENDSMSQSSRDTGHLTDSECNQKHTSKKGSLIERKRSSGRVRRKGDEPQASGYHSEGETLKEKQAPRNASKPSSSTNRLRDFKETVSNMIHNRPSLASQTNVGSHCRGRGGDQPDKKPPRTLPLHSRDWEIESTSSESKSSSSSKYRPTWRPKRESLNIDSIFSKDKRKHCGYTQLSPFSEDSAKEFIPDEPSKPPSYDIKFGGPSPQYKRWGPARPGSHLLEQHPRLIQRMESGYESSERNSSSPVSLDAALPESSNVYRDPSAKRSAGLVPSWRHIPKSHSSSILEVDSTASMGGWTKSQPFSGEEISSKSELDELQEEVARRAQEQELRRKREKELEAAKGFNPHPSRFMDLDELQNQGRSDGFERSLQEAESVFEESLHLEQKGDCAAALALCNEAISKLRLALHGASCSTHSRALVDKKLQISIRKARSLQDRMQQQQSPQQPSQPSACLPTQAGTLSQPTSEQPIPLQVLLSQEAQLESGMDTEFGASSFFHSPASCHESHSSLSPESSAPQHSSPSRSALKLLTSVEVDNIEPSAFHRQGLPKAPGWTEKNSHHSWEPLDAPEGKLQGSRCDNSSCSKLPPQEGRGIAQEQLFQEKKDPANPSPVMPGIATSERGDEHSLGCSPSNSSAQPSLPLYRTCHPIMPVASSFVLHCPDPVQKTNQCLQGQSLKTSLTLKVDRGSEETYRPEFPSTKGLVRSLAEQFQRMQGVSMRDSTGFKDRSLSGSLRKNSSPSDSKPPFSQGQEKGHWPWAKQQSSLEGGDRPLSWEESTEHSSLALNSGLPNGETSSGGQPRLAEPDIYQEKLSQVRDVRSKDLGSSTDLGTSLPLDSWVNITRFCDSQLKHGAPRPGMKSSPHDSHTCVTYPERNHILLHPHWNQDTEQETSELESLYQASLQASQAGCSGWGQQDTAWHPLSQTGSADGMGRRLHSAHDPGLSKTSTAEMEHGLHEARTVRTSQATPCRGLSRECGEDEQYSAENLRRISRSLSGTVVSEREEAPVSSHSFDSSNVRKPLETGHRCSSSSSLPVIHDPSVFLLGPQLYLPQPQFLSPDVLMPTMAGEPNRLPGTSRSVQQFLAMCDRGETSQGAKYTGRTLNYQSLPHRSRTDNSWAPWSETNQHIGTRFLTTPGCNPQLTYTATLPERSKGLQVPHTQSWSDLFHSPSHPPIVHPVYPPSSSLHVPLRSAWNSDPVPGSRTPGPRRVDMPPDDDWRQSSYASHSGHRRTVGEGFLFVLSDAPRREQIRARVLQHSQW
How it was run: as §1

[7] = target: USP7 (UniProt Q93009)
Sequence of USP7 (Q93009 whole entry, looked up): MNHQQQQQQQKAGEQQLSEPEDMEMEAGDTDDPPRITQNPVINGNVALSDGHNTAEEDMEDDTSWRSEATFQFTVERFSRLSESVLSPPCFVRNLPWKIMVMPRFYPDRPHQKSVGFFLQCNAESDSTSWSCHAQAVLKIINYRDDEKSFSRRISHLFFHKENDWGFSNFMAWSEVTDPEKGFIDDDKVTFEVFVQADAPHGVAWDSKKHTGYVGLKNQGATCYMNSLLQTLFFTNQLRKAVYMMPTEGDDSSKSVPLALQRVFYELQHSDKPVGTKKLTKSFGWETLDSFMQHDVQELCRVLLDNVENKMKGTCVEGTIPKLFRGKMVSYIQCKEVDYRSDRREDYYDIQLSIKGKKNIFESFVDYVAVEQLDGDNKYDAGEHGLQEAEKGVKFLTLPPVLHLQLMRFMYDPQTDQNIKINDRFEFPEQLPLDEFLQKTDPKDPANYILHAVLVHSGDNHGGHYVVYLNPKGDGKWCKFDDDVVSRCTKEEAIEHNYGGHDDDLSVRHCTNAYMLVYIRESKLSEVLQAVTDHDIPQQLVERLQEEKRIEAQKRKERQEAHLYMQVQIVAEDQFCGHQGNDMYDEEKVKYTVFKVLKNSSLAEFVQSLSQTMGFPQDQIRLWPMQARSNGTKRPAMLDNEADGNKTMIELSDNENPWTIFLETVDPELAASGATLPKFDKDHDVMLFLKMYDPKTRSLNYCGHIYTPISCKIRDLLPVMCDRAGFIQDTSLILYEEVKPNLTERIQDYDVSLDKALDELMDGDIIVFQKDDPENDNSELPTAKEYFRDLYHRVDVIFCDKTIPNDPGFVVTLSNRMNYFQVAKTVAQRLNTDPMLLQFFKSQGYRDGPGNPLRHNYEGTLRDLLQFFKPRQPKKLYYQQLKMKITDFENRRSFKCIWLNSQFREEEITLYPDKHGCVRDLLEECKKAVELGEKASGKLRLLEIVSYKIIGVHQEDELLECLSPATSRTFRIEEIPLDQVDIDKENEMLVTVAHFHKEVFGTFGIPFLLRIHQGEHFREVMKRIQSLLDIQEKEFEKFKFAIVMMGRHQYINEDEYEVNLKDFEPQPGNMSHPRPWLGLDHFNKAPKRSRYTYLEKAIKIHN
How it was run: as §1

[8] = target: T5, USP8 (UniProt P40818)
T5 sequence (whole entry): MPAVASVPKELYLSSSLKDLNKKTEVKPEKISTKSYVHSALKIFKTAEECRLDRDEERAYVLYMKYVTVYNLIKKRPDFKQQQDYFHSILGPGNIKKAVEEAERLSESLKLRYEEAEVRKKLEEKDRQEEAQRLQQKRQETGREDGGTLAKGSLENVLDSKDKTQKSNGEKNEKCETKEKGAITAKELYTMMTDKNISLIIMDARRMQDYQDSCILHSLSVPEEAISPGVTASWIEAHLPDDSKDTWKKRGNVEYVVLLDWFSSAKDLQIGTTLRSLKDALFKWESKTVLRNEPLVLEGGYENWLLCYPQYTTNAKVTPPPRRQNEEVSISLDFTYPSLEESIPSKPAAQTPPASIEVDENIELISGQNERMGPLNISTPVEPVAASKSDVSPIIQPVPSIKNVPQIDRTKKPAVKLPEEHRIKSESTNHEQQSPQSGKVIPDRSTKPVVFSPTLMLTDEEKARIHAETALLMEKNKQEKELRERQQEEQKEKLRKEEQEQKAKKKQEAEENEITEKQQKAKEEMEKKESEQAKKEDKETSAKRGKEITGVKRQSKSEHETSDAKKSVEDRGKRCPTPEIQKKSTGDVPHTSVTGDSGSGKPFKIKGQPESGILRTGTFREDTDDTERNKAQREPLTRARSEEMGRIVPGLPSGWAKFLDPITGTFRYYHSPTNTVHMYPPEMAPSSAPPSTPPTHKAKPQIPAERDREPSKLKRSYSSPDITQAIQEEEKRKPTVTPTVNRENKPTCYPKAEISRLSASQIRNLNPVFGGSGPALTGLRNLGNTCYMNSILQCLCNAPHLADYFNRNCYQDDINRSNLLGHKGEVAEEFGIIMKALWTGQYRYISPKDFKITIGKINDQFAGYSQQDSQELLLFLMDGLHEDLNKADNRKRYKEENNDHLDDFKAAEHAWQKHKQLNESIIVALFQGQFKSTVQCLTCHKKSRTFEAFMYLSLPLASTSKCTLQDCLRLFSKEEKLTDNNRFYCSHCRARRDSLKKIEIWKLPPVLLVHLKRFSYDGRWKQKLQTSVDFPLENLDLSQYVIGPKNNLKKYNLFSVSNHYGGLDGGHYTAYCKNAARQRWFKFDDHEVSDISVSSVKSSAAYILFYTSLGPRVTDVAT
How it was run: as §1

Measured: log2 ratio of Biotin-Ahx-Ub-VS probe labelling

Cc1nc(CN2CCCN(C(=O)CCl)CC2)no1.Cl
inactive: [1] 0.102 | [2] 0.0734 | [3] -0.095 | [4] 0.261 | [5] -0.016 | [6] -0.482 | [7] -0.0348 | [8] 0.237
